# Source: PubChem BioAssay AID1878 (Sanford-Burnham Center for Chemical Genomics, 2009)
# About 200 (20%) of roughly 1,000 compounds were called active. Cut-off read from the data, not from the text of the source: active = inhibition above about 55%; inactive = the rest. These entries were drawn from the full list. Entries with a potency or affinity are not part of this list.
# Target: Dual specificity protein phosphatase 3 (Homo sapiens) (UniProt P51452)
# Experiment: VHR1 phosphatase inhibitors, biochemical (AID 1878)
# Conditions: recombinant VHR phosphatase, fluorogenic substrate; at 13.3 µM; hits give high values
# Chain of Dual specificity protein phosphatase 3 (Homo sapiens) (P51452 whole entry, looked up): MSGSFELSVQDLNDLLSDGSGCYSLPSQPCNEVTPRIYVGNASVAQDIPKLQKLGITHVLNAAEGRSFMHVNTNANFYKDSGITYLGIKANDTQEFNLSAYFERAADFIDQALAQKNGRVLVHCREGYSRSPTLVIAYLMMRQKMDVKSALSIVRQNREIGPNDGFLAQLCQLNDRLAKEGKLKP
row,Compound,inhibition
1,CCc1ccc(-c2cc(C(=O)NN3CCOCC3)c3ccccc3n2)s1,-11.9% (inactive)
2,CCOc1ccc(-c2cc(C(=O)NCCCN3CCCC3)c3ccccc3n2)cc1,-16.4% (inactive)
3,CCOCCn1c2ccccc2c2nc3ccccc3nc21,-4.2% (inactive)
4,O=C(N/N=C/c1ccncc1)c1cccc(S(=O)(=O)Nc2ccc(Cl)cc2)c1,98.9% (active)
5,COc1ccc(C(=O)N(C)CCCC2CCCC2)cc1OC1CCN(C(C)C)CC1,-11.7% (inactive)
6,Cc1ccc(-n2cccc2/C=C2\C(=N)N3N=C(c4ccco4)SC3=NC2=O)cc1,98.9% (active)
7,COc1cc(C(=O)NCCC(=O)NCc2c(F)cc(F)cc2F)cc(OC)c1OC,21.2% (inactive)
8,Cc1ccc2nc(NC(=O)C3CC3C)sc2c1 (configuration not stated),-7.4% (inactive)
9,COc1cc(/C=C(\C#N)C(=O)Nc2ccc(C(=O)O)cc2)ccc1OC(=O)c1cccc(F)c1,67.8% (active)
10,COc1nc(C)cc(C)c1S(=O)(=O)c1ccccc1,6.1% (inactive)
11,Nc1c(C(=O)NC2CC2)sc2nc3c(c(-c4ccco4)c12)CC/C3=C/c1ccco1,11.4% (inactive)
12,COc1ccc(C)c(NC(=O)NCCc2cnc[nH]2)c1,7.6% (inactive)
13,O=c1c2c(-c3cccc([N+](=O)[O-])c3)ccnc2[nH]n1-c1ccccc1,74.2% (active)
14,O=C(CNS(=O)(=O)c1cccc(Br)c1)NCC1CCCCC1,11.2% (inactive)
15,O=C(NCc1ccc(F)cc1)C1CCN(S(=O)(=O)c2cccc3nonc23)CC1,4.8% (inactive)
16,COc1ccc(CC(=O)Nc2cccc3c2CCCC3)cc1,-12.1% (inactive)
17,CCc1nn(CC(=O)NCCCN(C)C2CCCCC2)c(=O)c2cc3occc3n12,7.4% (inactive)
18,O=C(Cn1nc(-c2ccccc2)ccc1=O)N1CCCCC1,-1.1% (inactive)
19,COc1cccc(-c2coc3cc4oc(=O)c(CCC(=O)O)c(C)c4cc23)c1,-0.1% (inactive)
20,COC(=O)c1cc(S(=O)(=O)NCCN2CCN(c3ccccc3F)CC2)c[nH]1,17.5% (inactive)
21,CCOc1ccc(NC(=O)CCC(=O)NNC(=O)c2ccccc2Cl)cc1,2% (inactive)
22,Oc1ccc(-c2nc3ccccc3nc2-c2ccccc2)cc1,-3.2% (inactive)
23,Cc1ccc(NC(=O)Cn2c(O)c(N=NC(N)=S)c3ccccc32)cc1,9.9% (inactive)

row,Compound,inhibition
1,Cn1c(=O)oc2cc(S(=O)(=O)N3CCCC(C(=O)NCc4ccc5c(c4)OCO5)C3)ccc21 (configuration not stated),9.1% (inactive)
2,COc1ccc(O)c(CN2CCN(CCCc3ccccc3)C(CCO)C2)c1 (configuration not stated),-8% (inactive)
3,Cc1cc(C)c(S(=O)(=O)Cc2ccccc2)c(Cl)n1,7.3% (inactive)
4,CCOC(=O)c1ccc(NCCc2ccc(OC)c(OC)c2)c(N)c1,33% (inactive)
5,O=c1cc(-c2ccc([N+](=O)[O-])cc2)nc2cc(-c3ccc(Cl)cc3)[nH]n12,97.6% (active)
6,CCCN1C2CCCC1CC(NC(=O)c1ccc(C(C)(C)C)cc1)C2 (configuration not stated),-2.3% (inactive)
7,Cn1c(=O)[nH]c(=O)c2c1nc(N1CCNCC1)n2Cc1ccccc1Cl,0.7% (inactive)
8,Oc1ccc(NCc2ccc(OCc3ccccc3)cc2)cc1,-5.6% (inactive)
9,Cc1cc(Br)c(S(=O)(=O)NCc2cccnc2)cc1C,5.2% (inactive)
10,Cc1cc(OCc2cc(C(=O)N(C)CCCN3CCOCC3)no2)cc(C)c1Cl,-10.5% (inactive)
11,CSc1ncc(C(=O)Nc2ccccc2C)c(C)n1,6.2% (inactive)
12,CCCCN(Cc1ccco1)C(=O)C1CCCN(c2ncnc3c2nc2n3CCCCC2)C1 (configuration not stated),-4.3% (inactive)
13,CCCCNC(=O)NNC(=O)C1CC1(c1ccccc1)c1ccccc1 (configuration not stated),9.1% (inactive)
14,Cn1c(SCC(=O)c2ccc3c(c2)Cc2ccccc2-3)nnc1-c1ccccc1,83.7% (active)
15,COc1cc(/C=C2/C(=O)N(c3cccc(Br)c3)N=C2C)cc(OC)c1O,6.8% (inactive)
16,CC(C)OCCCNc1ncnc2c1nc1n2CCCC1,-2.4% (inactive)
17,CCN(CC)c1ccc(NC(=O)c2c(C)noc2C)cc1,-3.1% (inactive)
18,CCC1C(=O)C(C)(C)C(=O)OC1c1ccc([N+](=O)[O-])cc1 (configuration not stated),-5.8% (inactive)
19,CCCCN1C(=O)/C(=C2\SC(N3CCOCC3)=NC2=O)c2ccccc21,1.9% (inactive)
20,Cn1c(=O)oc2cc(S(=O)(=O)NCCC(=O)NCc3ccccc3Cl)ccc21,14.6% (inactive)
21,Cc1c(NC(=O)c2ccc(Cl)c(S(=O)(=O)N3CCCCC3)c2)c(=O)n(-c2ccccc2)n1C,-10.6% (inactive)
22,Cc1[nH][nH]c(=O)c1C(c1cc(Br)ccc1O)c1c(C)[nH][nH]c1=O,3.3% (inactive)
23,C/C(=N\N1CCN(c2ccccc2)CC1)c1ccc(O)cc1,-1.9% (inactive)

row,Compound,inhibition
1,O=C(Nc1cc(-c2nc3ncccc3o2)ccc1Cl)c1cccs1,-1.1% (inactive)
2,CC(=O)c1cccc(CN2CCC(CO)(CCOc3ccccc3)CC2)c1,-26.7% (inactive)
3,CCOC(=O)c1ccc(S(=O)(=O)Nc2ccc(N3CCOCC3)cc2)cc1,-9% (inactive)
4,CCCCNC(=O)c1cn(C)c2ccc(S(=O)(=O)N3CCCC3)cc2c1=O,-4% (inactive)
5,COc1ccc(-n2nc(C(=O)Nc3ccc(OC)c(OC)c3)c3c4ccccc4n(C)c3c2=O)cc1,94.9% (active)
6,COc1cc(C(=O)N2CCc3ccccc32)c([N+](=O)[O-])cc1OC,26.5% (inactive)
7,CCOc1ccccc1C(=O)NC1CC2CCCC(C1)N2Cc1ccc(C)cc1 (configuration not stated),9.8% (inactive)
8,COCCNC(=O)CN1N=C(c2ccc(C)cc2)CCC1=O,6.3% (inactive)
9,CN(CCCNC(=O)c1ccccc1F)CCCNC(=O)c1ccccc1F,15.1% (inactive)
10,O=S(=O)(Nc1ccc2ccccc2n1)c1ccccc1Cl,3.5% (inactive)
11,N#C/C(=C\c1ccc(-c2ccc(C(=O)O)cc2)o1)C(=O)Nc1ccc(F)cc1,82.2% (active)
12,O=C(N=C1SC2CS(=O)(=O)CC2N1Cc1ccccc1)C1CCCO1 (configuration not stated),-9.5% (inactive)
13,CCN(CC)CCCNc1oc(-c2ccccc2[N+](=O)[O-])nc1C#N,22.5% (inactive)
14,CCOC(=O)C1(CCc2ccccc2)CCN(CC(O)CO)CC1 (configuration not stated),-10.8% (inactive)
15,COc1ccc(N=C2C(=O)Nc3ccc(C)c(Br)c32)cc1,7.8% (inactive)
16,COCCNc1cc(C)nc2c3c(C)cc(C)nc3nn12,9.5% (inactive)
17,O=C(Nc1cccc2cccnc12)c1cccc(Cl)c1,2.2% (inactive)
18,CCOc1cc(/C=N/NC(=O)c2ccc(-c3csc(Nc4ccc(C)cc4)n3)cc2)ccc1OCC(=O)O,75.5% (active)
19,C=CCC(=O)NC1CC(C)(C)Cc2c1cnn2-c1ccc(C)cc1 (configuration not stated),-12.1% (inactive)
20,Cc1ccc2[nH]c(CN3CCN(C)C(CCO)C3)c(C)c2c1 (configuration not stated),-2.5% (inactive)
21,COc1ccc(-c2csc3ncn(Cc4ccccc4)c(=O)c23)cc1,-2.5% (inactive)
22,O=C(Nc1ccccc1Cl)c1cc2ccccc2o/c1=N\O,-1% (inactive)
23,Cc1ccc(S(=O)(=O)NC(CC(=O)NC2CCCC2)c2ccco2)cc1 (configuration not stated),23.6% (inactive)

row,Compound,inhibition
1,COc1cc(/C=N/NC(=O)c2ccc3c(c2)OCO3)ccc1O,-2% (inactive)
2,Cc1ccc(NC(=O)C2CCN(C(=O)c3ccco3)CC2)cc1,-5.8% (inactive)
3,O=C(CSc1ccc([N+](=O)[O-])cn1)Nc1ccc2c(c1)OCO2,-8.7% (inactive)
4,CCn1c(C)c(C)c2cc(C(=O)NCCCN3CCCCC3C)ccc21 (configuration not stated),-4.1% (inactive)
5,O=C(COc1ccc2c(-c3ccccc3)cc(=O)oc2c1)Nc1ccc(CCO)cc1,84.8% (active)
6,Cc1cc(C)c(S(=O)(=O)Nc2ccc(N(C)C)cc2)c(C)c1-n1cnnn1,-1.2% (inactive)
7,Cc1[nH]c(=O)[nH]c(=O)c1S(=O)(=O)Nc1ccc(Br)cc1F,4.3% (inactive)
8,CC1=CC(=O)c2c(O)ccc(O)c2C1=O,65.2% (active)
9,N#C/C(=C\c1ccc(OCc2ccc(Cl)cc2)cc1)C(=O)Nc1cccc(C(=O)O)c1,84.9% (active)
10,COc1ccc(C2NC(=O)CCC2[N+](=O)[O-])cc1OC (configuration not stated),-5.6% (inactive)
11,O=C1COc2ccc(S(=O)(=O)N3CCC(C(=O)NCc4ccc(F)cc4)CC3)cc2N1,-1.8% (inactive)
12,C[C@]1(CO)CCC[C@@]2(C)C1CC[C@@H](CO)[C@@H]2CCc1ccoc1 (some centres not stated),-0.3% (inactive)
13,CCC1CCCCN1CCCNC(=O)c1ccc2c(c1)NC(=O)CN2C (configuration not stated),-26.5% (inactive)
14,COc1cc(C(C)=O)ccc1OCC(O)CN1CCN(c2ccc(F)cc2)CC1 (configuration not stated),-0.4% (inactive)
15,COc1ccc(C(=O)/C=C2/C(=O)Nc3ccccc32)cc1OC,13.2% (inactive)
16,COc1cc(C(=O)OC2C[C@H]3CC[C@@H](C2)N3C)ccc1O (some centres not stated),-1.1% (inactive)
17,O=C(O)CSc1cc(NS(=O)(=O)c2cccc([N+](=O)[O-])c2)c2ccccc2c1O,1.4% (inactive)
18,COc1cccc(C2NC(=O)CCC2[N+](=O)[O-])c1OC (configuration not stated),3.9% (inactive)
19,COc1cccc(CNc2cc(C)ccn2)c1O,-6.7% (inactive)
20,NC(=O)c1cc2ccccc2o/c1=N\NC(=O)c1ccccc1O,98.4% (active)
21,CC1CCCN(CCCNC(=O)c2ccc3c(c2)N(Cc2ccccc2F)C(=O)c2ccccc2S3(=O)=O)C1 (configuration not stated),-12.5% (inactive)
22,O=C(CCC(=O)c1ccc(Cl)cc1)NCc1ccccc1,3.5% (inactive)
23,CC1(C)CC(NC(=O)C(c2ccccc2)c2ccccc2)CC(C)(C)N1,24% (inactive)
